Consider 86 compounds from article PMC4336329 (PLoS ONE, 2015).

SMILES strings stand for the structures. In all, about 310,000 compounds went through this assay and about 2,200 (0.71%) showed an effect of 50% or more. Effects have a minus sign here. This is one part of a sample in which strong results are shown more often than they occur.

The experiment deals with human ether-à-go-go-related gene (hERG) potassium channel (human, UniProt Q12809). The experiment is described as follows: primary screen, population patch clamp on CHO cells stably expressing hERG; higher = less effect of the substance.
human ether-à-go-go-related gene (hERG) potassium channel, sequence (Q12809 whole entry, looked up): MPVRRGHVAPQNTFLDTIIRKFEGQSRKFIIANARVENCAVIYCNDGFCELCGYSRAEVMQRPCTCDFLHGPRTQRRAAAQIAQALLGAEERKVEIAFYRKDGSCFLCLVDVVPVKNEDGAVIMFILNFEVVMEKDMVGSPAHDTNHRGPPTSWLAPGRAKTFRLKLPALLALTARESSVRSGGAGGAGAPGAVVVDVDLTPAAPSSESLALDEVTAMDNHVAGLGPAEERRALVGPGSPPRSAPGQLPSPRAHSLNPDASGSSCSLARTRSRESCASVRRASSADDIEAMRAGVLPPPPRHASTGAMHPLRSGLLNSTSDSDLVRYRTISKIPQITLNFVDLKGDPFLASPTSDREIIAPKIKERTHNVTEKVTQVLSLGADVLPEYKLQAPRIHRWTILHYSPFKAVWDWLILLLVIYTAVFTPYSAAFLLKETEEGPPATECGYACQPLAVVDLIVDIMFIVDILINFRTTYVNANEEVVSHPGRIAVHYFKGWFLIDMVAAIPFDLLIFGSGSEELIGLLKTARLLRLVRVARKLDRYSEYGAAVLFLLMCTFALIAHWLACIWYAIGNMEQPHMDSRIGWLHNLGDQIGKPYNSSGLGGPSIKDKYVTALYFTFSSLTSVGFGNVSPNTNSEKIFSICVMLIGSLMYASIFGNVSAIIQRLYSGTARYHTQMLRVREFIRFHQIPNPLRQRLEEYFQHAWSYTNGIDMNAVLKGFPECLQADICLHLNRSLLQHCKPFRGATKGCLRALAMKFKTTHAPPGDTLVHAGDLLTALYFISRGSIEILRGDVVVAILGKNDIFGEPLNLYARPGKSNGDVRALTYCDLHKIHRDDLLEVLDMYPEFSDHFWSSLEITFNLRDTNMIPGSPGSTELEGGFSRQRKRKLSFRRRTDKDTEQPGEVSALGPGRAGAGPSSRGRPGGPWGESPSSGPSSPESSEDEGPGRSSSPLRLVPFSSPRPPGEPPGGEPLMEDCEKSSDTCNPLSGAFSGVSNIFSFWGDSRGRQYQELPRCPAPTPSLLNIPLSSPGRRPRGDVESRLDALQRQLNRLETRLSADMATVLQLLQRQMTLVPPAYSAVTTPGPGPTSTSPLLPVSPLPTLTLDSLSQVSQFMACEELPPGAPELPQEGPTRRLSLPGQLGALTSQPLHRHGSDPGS
Turning to `O=C1c2ccccc2-c2nc3ncnn3c(-c3ccccc3Cl)c21`, the “hERG current change (%, negative = inhibition) at 1uM” value was 5.18%.
In the case of `COc1cc(OC)cc(C(=O)N[C@H](C(=O)OCC(=O)NC(=O)c2cccn2C)C(C)C)c1`, the “hERG current change (%, negative = inhibition) at 1uM” value was determined as 6.95%.
To `CC(=O)N1CCC(O)(c2cccc(C(F)(F)F)c2)CC1` belongs 8.78%.
To `CCC1(CC)NC(=O)N(CC(=O)OCC(=O)Nc2ccc(F)c(F)c2F)C1=O` belongs 4.85%; to `CCOC(=O)C1=C(c2ccccc2)Nc2ncnn2C1c1cccc(OC)c1OC` (centres unmarked), 21.4%.
To `COc1ccc(CN(C)CC(O)COC(c2ccc(OC)cc2)c2ccc(OC)cc2)cc1` (centres unmarked) belongs -80.8%; to `CCOC(=O)C1(CC2CCCCO2)CCN(Cc2c(C)cc(C)cc2-n2cccn2)CC1` (centres unmarked), -84.1%.
`O=C(NCCS(=O)(=O)NCc1ccccn1)c1ccccc1`: the “hERG current change (%, negative = inhibition) at 1uM” value is given as 8.81%.
To `COc1ccc(OCC(=O)Nc2c(C(=O)N(CCN(C)C)Cc3ccco3)oc3ccccc23)cc1` belongs -82.2%; to `COCCn1c(=N)c(C(=O)NCCc2ccc(OC)cc2)cc2c(=O)n3cccc(C)c3nc21`, -95.4%.
With `O=C(c1cncc(Br)c1)N1CCN(c2ccc(N3CCOCC3)nn2)CC1` the figure was 9.87%; with `O=C(NCCCn1ccnc1)/C(=C\c1ccccc1Cl)NC(=O)c1ccccc1`, 6.1%; with `O=C1OC(c2ccc(Cl)cc2)/C(=C(/O)c2ccccc2)C1=O` (centres unmarked), 2.03%.
To `COC(=O)c1cc(NC(=O)CN2CCC(C(N)=O)(N3CCCCC3)CC2)cc(C(=O)OC)c1` belongs 5.65%; to `COc1ccc(C(=O)c2c3ccc([N+](=O)[O-])cc3[n+]([O-])n2CCC[NH3+])cc1.[Cl-]`, -13.5%.
Consider `O=C(C1CCCN(CCCc2ccccc2)C1)N1CCCCC1` (centres unmarked), for which the “hERG current change (%, negative = inhibition) at 1uM” value is reported as -5.07%.
For the compound `COCCC(=O)N1CCC(Oc2ccc(C(=O)N3C[C@@H]4CCC[C@H]3C4)cc2)CC1`, the “hERG current change (%, negative = inhibition) at 1uM” value is listed as 5.49%.
With `Cl.O=C(c1cccc(S(=O)(=O)N2CCCCC2)c1)N1CCN(Cc2ccccc2)CC1` the figure was 6.64%; with `COc1cc2oc3ccccc3c2cc1N(CC(=O)N(C)C)S(=O)(=O)c1ccccc1`, 0.641%; with `CC1CCN(CCCn2c(=S)[nH]c3ccccc3c2=O)CC1`, -13.5%.
To `Cc1nc2c(C(=O)N3CCCC3)cnn2c(C)c1Cc1c(F)cccc1Cl` belongs -11.4%; to `CC1(c2ccc(OC(F)F)cc2)NC(=O)N(CC(=O)Nc2ccc(F)cc2)C1=O` (centres unmarked), -15.6%.
With `COc1ccc(OCCN2CCOCC2)cc1` the figure was 20.7%; with `Cc1ccc(=O)n(C(C(=O)NCc2ccco2)C(=O)c2ccc(F)cc2)c1` (centres unmarked), 6.1%.
As for `O=C(c1ccc(OC2CCN(Cc3ccc(F)cc3)CC2)cc1)N1CCCC1`, the “hERG current change (%, negative = inhibition) at 1uM” value was determined as 7.68%.
To `Nc1nc(CN2CCN(C(=O)c3ccco3)CC2)nc(Nc2cccc(Cl)c2)n1` belongs -76.3%.
To `CCc1ccc(NC(=O)CCn2nc(C)c(S(=O)(=O)N3CCCCC3)c2C)cc1` belongs 4.67%; to `O=C(N/N=C/c1ccsc1)c1ccccn1`, 16.7%.
For the compound `CCOC(=O)Nc1ccc2c(c1)Nc1ccccc1S2`, the “hERG current change (%, negative = inhibition) at 1uM” value is reported as 9.07%.
For the compound `CN(CC1CCCN(CCc2ccc(Cl)cc2)C1)C(=O)c1ccoc1` (centres unmarked), the “hERG current change (%, negative = inhibition) at 1uM” value is given as -85.3%.
Consider `C=CCNC(=S)/C(=C(\[O-])c1ccc(Cl)cc1)[n+]1ccccc1`, for which the “hERG current change (%, negative = inhibition) at 1uM” value stood at 11.2%.
With `O=C(Nc1ccc(F)cc1)N(Cc1cccs1)Cc1cc2cc3c(cc2[nH]c1=O)OCO3` the figure was 16.6%.
With `CCN(CC)S(=O)(=O)c1ccc(N2CCOCC2)c(NS(=O)(=O)c2cc(C(C)(C)C)ccc2C)c1` the figure was 6.68%; with `CCOc1ccc(Cc2noc3c2C(=O)CCC3)cc1OCC`, 23.3%; with `COc1cccc(CC2(CO)CCCN(C/C=C/c3ccccc3OC)C2)c1` (centres unmarked), -32.8%.
With `C#CCNC(=O)C1=C[C@H](c2ccc3c(c2)OCO3)C[C@H](OCCCCO)O1` the figure was 15%.
`OC1(c2ccc(Cl)cc2)CCN(Cc2c[nH]c3ccccc23)CC1`: the “hERG current change (%, negative = inhibition) at 1uM” value was determined as -27.6%.
With `O=C(c1cc(F)ccc1F)C1CCCN(Cc2cccn2-c2ccccn2)C1` (centres unmarked) the figure was -83.1%; with `Cc1ccc(Cn2c(=N)c(C(=O)NCCN3CCOCC3)cc3c(=O)n4ccccc4nc32)cc1`, -8.25%; with `COC(=O)c1cc2c(=O)n3ccccc3nc2n(Cc2cccnc2)c1=N`, -51.5%.
With `Cc1ccc(NCCC(=O)c2cccs2)cc1C` the figure was 5.33%; with `O=C(NCCC1CCCCN1S(=O)(=O)c1ccc(F)cc1)C(=O)Nc1ccccc1` (centres unmarked), 7.03%.
To `CCOc1ccc(NC(=O)CN2CCN(CC(=O)Nc3ccc4c(c3)OCO4)CC2)cc1` belongs -80.9%; to `CCN(CC(=O)NCc1ccc(F)cc1)S(=O)(=O)c1ccc(C)cc1`, -13.7%.
Regarding `CCN(CC)CCCN(C(=O)c1cccs1)c1nc(-c2ccc(OC)cc2)cs1`, the “hERG current change (%, negative = inhibition) at 1uM” value is listed as -71.8%.
To `CC(C)Oc1ccc(CNC(=O)C2CCN(C(=O)N3CCOc4ccccc43)CC2)cc1` belongs 6.25%; to `COc1cc(/C=N/NC(=S)NCC2CCCO2)cc(OC)c1OC` (centres unmarked), 0.431%.
`Cc1[nH]c2ccccc2c1C(=O)CN1CCCC1`: the “hERG current change (%, negative = inhibition) at 1uM” value came to 7.66%.
With `O=C(NCCO)/C(=C\c1ccc(Br)cc1)NC(=O)c1cccs1` the figure was 6.96%; with `COc1cccc(NC(=O)c2cc3c(=O)n4ccccc4nc3n(CC(C)C)c2=N)c1`, -87.5%.
To `Cc1ccc2nc(SCC(=O)N/N=C/c3ccco3)cc(C)c2c1` belongs 9.47%; to `Cc1ccc(C(O)CN2C3=NCCCN3c3ccccc32)cc1.Cl` (centres unmarked), -51.4%.
In the case of `COc1ccc(Cl)cc1C(=O)NC(=S)Nc1ccccc1N1CCOCC1`, the “hERG current change (%, negative = inhibition) at 1uM” value was found to be 9.75%.
To `COc1cc(/C=c2\sc3n(c2=O)CCCN=3)ccc1O` belongs 13.5%.
Regarding `Cc1ccccc1Nc1nc(N)nc(COC(=O)c2cccc(S(=O)(=O)N(C)C)c2)n1`, the “hERG current change (%, negative = inhibition) at 1uM” value is reported as 8.43%.
With `Cc1cc(N2CCCC2)nc2ccc(NC(=S)NCCCOC(C)C)cc12` the figure was -78.6%; with `CC(NC(=O)c1cc2c(=O)n3ccccc3nc2n(CC2CCCO2)c1=N)c1ccccc1` (centres unmarked), -72.3%; with `COc1ccc([N+](=O)[O-])cc1N(CC(O)CN1CCCCC1)S(=O)(=O)c1ccccc1` (centres unmarked), 2.16%.
As to `CCCNC(=O)CS(=O)(=O)Cc1nc(-c2cccc(OC)c2)oc1C`, the “hERG current change (%, negative = inhibition) at 1uM” value was -284%.
`CCOC(=O)C1(Cc2ccccc2)CCN(Cc2ccc(C)s2)CC1`: the “hERG current change (%, negative = inhibition) at 1uM” value is given as -2.06%.
As for `Cc1nn(C)cc1CN1CCC(CO)(CCOc2ccccc2)CC1`, the “hERG current change (%, negative = inhibition) at 1uM” value is reported as 8.14%.
Consider `COc1ccc(/C=C/c2cc(C(F)(F)F)on2)cc1`, for which the “hERG current change (%, negative = inhibition) at 1uM” value is 17.5%.
For `CN(C)c1ccc(-c2noc(C3CCN(S(=O)(=O)c4cccc(C(=O)O)c4)CC3)n2)cc1`, the “hERG current change (%, negative = inhibition) at 1uM” value was found to be 13.6%.
To `COc1ccc(C(CCN2CCCC2)c2c(O)cc(OC)cc2OC)cc1` (centres unmarked) belongs -21.1%.
To `CCNC(=O)/C(=C/c1cccc([N+](=O)[O-])c1)NC(=O)c1ccc(C)cc1` belongs -17.3%; to `CCCOc1ccc(C2=CSC3=NCCN23)cc1[N+](=O)[O-]`, -68.4%.
To `CCOC(=O)N/N=C/c1ccc(C)o1` belongs 5.21%.
Consider `CC(C)Cc1cc(C(=O)O)n[nH]1`, for which the “hERG current change (%, negative = inhibition) at 1uM” value was 5.43%.
To `C[C@]12CCC[C@H](O1)[C@H]([C@@H](O)c1ccccc1)O2` belongs 16.5%; to `COc1ccccc1/C=C/CN1CCCC(CO)(CCc2ccccc2)C1` (centres unmarked), -31.4%.
To `O=C(c1ccco1)N1CCN(Cc2cc(=O)c(OCc3ccc([N+](=O)[O-])cc3)co2)CC1` belongs -29.4%; to `CCCN1CCN(CCCNC(=O)C2CCN(c3nnc(-n4c(C)ccc4C)s3)CC2)CC1`, 13.1%.
In the case of `Cc1cccc2cc(CN(Cc3cccs3)Cc3nnnn3Cc3ccccc3)c(=O)[nH]c12`, the “hERG current change (%, negative = inhibition) at 1uM” value is -3.15%.
To `COc1ccc(C[C@H]2CN3C(=NC[C@@H]3C(C)C)N2CCNC(=O)c2ccc(C)c(Br)c2)cc1` belongs -66.8%.
With `CN(c1ncnc(N)c1[N+](=O)[O-])C1CCCCC1` the figure was 12.5%; with `O=[N+]([O-])c1ccc(C(O)CN2CCN(c3ccccc3)CC2)cc1` (centres unmarked), -2.31%; with `O=C(NCc1ccco1)c1ccc2c(=O)n(CC3CCCO3)c(=S)[nH]c2c1` (centres unmarked), 4.98%.
In the case of `CCOC(=O)c1sc(NC(=O)CCN2CCN(C)CC2)c(C(=O)OCC)c1C`, the “hERG current change (%, negative = inhibition) at 1uM” value is on record as -15.3%.
To `O=C(Cn1cnc2c(oc3ccccc32)c1=O)NCC1CCCO1` (centres unmarked) belongs 9.36%; to `CC1(c2ccc3ccccc3c2)NC(=O)N(CC(=O)Nc2ncccc2O)C1=O` (centres unmarked), 14.4%.
With `COc1ccc(CNC(=O)CCC(=O)N2CC(C)Oc3ccccc32)cc1` (centres unmarked) the figure was -0.874%; with `Cc1ccc(-n2nc3c(c2NC(=O)C2CC2)CS(=O)(=O)C3)cc1`, -0.97%.
With `COc1ccc(C2CC(=O)N(CCC[NH+](C)CCc3ccc(OC)c(OC)c3)C2)cc1.O=C([O-])C(=O)[O-]` (centres unmarked), the “hERG current change (%, negative = inhibition) at 1uM” value is given as -72.9%.
To `Cl.Nc1nc(N2CCN(c3ccccn3)CC2)nc2ccccc12` belongs -52.8%.
With `Cc1c2ccccc2nc2c(F)c(N(C)C)c(F)c(F)c12` the figure was 19.7%; with `Cc1cccc(CN2C3=NCCCN3c3ccccc32)c1.Cl`, -16.9%.
